Experimental data taken from the supplement of paper PMC10849652.
Targets with a hit are over-represented here; the source holds about 8,800 in all. About 0.5% of all pairs of compound and target were hits. Values without a mark were called inactive.

Experiments:
Experiment in all cases: log2 fold change, soluble protein after heating vs DMSO (PISA); higher = thermal stabilisation; K562 lysate, 10 uM; active = over 0.2 and 3.5 SD of the protein, either way, in both replicates (recomputed)
[1] = compound: CCCS(=O)(=O)Nc1ccc(F)c(C(=O)c2c[nH]c3ncc(-c4ccc(Cl)cc4)cc23)c1F [vemurafenib]
How it was run: (§1)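 Pellets of K562 cells were dounce-homogenised in PBS pH 7.4 with 1 mM MgCl2, and the crude extract was held at 1 mg/mL protein for a 30 min treatment with 10 μM compound. Aliquots were heated for 3 min over 48°C-58°C and pooled before NP-40 was added to 0.5% at 4°C. The supernatant from 21,000xg for 90 min was quantified by TMTpro 16plex LC-MS/MS with channel sums equalised. Values are reported from duplicates as log-two fold change in thermal stability relative to solvent controls.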

[2] = compound: CCCS(=O)(=O)Nc1ccc(F)c(C(=O)c2c[nH]c3ncc(Cl)cc23)c1F
How it was run: as §1

[3] = compound: CCN(CCCOc1ccc2c(Nc3cc(CC(=O)Nc4cccc(F)c4)[nH]n3)ncnc2c1)CCOP(=O)(O)O [barasertib]
How it was run: as §1

[4] = compound: CC[C@@H]1C(=O)N(C)c2cnc(Nc3ccc(C(=O)NC4CCN(C)CC4)cc3OC)nc2N1C1CCCC1
How it was run: as §1

[5] = compound: CC[C@@H]1C(=O)N(C)c2cnc(Nc3ccc(C(=O)N[C@H]4CC[C@H](N5CCN(CC6CC6)CC5)CC4)cc3OC)nc2N1C(C)C [volasertib]
How it was run: as §1

[6] = compound: CCn1c(C(=O)N(C2CC2)C2CC2)cc2c3c(ncn3C)c(Nc3cc(C)n(C)n3)nc21
How it was run: as §1

[7] = compound: CCn1cc(-c2ccnc3[nH]c(-c4cccc(CN(C)C)c4)cc23)c(-c2ccc(NC(=O)N(C)C)cc2)n1
How it was run: as §1

[8] = compound: CN1CCC(CNc2ccc3ncc(-c4cccc(OC(F)(F)F)c4)n3n2)CC1
How it was run: as §1

[9] = compound: CN1CCN(CCOc2cc(OC3CCOCC3)c3c(Nc4c(Cl)ccc5c4OCO5)ncnc3c2)CC1 [saracatinib]
How it was run: as §1

[10] = compound: CN1CCN(c2nc(C3=C(c4c[nH]c5ccccc45)C(=O)NC3=O)c3ccccc3n2)CC1 [sotrastaurin]
How it was run: as §1

UniProt Q9H7N4, sequence (Q9H7N4 whole entry, looked up): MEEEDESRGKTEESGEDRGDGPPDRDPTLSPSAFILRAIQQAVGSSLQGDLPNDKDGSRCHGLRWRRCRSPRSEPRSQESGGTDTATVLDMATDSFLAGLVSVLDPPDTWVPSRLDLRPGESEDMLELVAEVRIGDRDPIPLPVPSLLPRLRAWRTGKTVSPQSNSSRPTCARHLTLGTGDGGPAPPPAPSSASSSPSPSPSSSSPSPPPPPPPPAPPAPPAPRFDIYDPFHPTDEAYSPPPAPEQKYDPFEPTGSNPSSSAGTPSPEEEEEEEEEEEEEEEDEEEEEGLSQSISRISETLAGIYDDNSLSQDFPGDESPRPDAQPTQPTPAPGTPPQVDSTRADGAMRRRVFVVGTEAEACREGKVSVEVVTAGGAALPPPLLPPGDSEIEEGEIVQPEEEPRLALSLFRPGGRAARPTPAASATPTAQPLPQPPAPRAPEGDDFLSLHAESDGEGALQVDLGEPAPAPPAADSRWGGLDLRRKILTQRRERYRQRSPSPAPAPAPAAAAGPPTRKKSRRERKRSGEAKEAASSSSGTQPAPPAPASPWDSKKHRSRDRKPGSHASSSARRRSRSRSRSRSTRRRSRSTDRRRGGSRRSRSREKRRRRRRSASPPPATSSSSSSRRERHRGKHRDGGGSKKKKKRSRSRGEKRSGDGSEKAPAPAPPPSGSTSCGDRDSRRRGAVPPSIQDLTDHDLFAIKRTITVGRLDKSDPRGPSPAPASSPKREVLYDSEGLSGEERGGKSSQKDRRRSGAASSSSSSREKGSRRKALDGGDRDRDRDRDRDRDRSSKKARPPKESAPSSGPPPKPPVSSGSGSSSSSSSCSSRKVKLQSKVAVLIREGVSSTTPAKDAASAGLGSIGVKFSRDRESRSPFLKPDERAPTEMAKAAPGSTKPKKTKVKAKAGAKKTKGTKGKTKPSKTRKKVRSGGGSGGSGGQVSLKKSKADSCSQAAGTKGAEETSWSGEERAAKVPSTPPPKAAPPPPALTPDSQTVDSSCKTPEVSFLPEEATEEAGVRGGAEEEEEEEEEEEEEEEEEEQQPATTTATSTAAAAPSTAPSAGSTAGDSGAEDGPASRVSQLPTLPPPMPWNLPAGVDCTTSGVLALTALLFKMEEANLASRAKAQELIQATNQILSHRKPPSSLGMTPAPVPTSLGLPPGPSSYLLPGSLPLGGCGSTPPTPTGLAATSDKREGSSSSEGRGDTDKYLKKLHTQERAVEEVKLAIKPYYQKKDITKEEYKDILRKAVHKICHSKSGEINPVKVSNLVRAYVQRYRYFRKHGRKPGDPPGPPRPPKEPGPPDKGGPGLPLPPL
UniProt Q86U06, sequence (Q86U06 whole entry, looked up): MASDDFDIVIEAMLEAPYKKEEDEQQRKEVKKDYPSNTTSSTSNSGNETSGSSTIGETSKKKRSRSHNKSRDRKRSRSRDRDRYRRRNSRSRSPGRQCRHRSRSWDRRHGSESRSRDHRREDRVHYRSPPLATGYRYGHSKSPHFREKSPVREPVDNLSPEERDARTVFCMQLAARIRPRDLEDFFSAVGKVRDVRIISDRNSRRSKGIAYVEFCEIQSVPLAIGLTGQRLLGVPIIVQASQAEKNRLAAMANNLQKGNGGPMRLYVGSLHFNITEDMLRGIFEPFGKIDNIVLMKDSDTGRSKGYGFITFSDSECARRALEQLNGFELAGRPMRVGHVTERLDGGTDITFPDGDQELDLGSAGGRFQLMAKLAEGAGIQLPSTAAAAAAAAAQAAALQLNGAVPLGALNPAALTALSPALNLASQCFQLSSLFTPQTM
UniProt P04049, sequence (P04049 whole entry, looked up): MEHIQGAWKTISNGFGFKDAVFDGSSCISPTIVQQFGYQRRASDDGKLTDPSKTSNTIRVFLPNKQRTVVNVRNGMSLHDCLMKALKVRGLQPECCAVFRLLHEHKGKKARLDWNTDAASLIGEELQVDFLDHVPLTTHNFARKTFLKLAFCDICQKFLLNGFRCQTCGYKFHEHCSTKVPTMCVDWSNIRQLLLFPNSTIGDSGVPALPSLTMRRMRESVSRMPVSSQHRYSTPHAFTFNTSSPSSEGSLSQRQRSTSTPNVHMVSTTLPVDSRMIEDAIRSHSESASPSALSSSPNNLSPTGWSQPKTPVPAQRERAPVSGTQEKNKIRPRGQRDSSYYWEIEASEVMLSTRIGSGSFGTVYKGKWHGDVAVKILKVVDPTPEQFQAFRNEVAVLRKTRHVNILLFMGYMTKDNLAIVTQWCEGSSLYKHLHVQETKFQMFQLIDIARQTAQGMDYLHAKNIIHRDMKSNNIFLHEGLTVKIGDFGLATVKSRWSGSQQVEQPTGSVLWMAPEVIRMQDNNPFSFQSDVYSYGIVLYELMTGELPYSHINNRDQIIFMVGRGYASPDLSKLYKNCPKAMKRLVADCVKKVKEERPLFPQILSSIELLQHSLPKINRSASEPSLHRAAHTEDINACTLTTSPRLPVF
UniProt Q5XPI4, sequence (Q5XPI4 whole entry, looked up): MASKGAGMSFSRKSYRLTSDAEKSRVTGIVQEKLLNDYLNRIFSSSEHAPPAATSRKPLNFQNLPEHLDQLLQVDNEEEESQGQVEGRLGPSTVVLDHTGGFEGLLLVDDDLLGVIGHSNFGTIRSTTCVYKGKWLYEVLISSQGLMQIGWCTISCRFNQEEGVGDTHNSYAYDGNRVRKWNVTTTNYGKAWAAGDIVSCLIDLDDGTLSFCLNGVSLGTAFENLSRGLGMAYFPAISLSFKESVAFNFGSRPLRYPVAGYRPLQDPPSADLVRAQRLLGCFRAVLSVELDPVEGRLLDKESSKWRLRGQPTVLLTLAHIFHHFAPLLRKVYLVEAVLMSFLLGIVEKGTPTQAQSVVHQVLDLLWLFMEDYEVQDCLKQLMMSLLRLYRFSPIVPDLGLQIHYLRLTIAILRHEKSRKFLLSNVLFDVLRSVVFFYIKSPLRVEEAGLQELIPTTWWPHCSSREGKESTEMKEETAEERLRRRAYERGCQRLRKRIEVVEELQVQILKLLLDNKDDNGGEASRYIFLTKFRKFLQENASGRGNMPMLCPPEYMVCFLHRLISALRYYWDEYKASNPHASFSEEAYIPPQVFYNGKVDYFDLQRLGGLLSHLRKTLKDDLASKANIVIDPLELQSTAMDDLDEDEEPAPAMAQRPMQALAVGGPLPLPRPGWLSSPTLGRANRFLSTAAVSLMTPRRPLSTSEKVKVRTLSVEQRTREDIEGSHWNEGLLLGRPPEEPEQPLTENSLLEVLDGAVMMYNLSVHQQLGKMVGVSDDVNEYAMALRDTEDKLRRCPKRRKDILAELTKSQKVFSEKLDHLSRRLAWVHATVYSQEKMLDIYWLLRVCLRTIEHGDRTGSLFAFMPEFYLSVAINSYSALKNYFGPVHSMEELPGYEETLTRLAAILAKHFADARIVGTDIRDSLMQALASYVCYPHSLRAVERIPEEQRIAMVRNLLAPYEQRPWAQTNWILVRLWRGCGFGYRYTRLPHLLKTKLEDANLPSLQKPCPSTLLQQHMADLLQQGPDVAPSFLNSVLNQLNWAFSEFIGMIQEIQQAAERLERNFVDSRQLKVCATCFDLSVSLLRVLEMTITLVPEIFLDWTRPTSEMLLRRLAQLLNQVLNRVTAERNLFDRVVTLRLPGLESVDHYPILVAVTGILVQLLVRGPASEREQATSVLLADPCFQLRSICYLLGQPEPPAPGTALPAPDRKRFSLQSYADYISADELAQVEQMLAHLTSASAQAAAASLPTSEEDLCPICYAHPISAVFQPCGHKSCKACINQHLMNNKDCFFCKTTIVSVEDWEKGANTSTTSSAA
UniProt Q9P0K7, sequence (Q9P0K7 whole entry, looked up): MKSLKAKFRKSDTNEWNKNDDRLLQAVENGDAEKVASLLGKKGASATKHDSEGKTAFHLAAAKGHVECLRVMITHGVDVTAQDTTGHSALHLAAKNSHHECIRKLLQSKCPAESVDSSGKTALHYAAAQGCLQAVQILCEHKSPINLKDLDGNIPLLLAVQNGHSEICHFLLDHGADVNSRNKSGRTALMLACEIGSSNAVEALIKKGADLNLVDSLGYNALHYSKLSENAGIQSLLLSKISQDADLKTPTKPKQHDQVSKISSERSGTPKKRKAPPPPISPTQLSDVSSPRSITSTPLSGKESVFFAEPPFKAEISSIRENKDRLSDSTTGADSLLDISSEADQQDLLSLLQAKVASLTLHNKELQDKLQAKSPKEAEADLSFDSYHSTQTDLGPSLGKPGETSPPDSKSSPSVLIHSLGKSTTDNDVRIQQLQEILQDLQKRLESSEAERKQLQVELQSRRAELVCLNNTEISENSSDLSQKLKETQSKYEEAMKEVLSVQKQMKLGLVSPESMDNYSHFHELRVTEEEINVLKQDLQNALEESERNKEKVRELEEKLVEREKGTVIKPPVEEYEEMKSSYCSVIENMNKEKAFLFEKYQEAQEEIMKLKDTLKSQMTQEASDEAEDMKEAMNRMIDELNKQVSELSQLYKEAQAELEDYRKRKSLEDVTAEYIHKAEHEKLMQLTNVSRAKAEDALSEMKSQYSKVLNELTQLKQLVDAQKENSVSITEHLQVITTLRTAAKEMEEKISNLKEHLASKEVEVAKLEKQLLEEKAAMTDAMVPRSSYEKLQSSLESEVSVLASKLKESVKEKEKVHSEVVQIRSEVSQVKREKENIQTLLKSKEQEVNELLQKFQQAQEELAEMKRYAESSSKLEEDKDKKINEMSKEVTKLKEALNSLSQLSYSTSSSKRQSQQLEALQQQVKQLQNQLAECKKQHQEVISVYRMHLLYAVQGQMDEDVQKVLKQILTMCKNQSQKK
UniProt Q53S08, sequence (Q53S08 whole entry, looked up): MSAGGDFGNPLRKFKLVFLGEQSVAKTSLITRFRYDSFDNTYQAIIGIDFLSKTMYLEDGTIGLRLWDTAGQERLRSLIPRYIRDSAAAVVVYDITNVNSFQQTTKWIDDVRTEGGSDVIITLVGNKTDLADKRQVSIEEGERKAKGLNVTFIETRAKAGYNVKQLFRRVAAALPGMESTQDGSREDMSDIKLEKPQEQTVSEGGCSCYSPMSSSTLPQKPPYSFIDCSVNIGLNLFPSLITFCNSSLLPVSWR

| Target | log2 fold change [1] | log2 fold change [2] | log2 fold change [3] | log2 fold change [4] | log2 fold change [5] | log2 fold change [6] | log2 fold change [7] | log2 fold change [8] | log2 fold change [9] | log2 fold change [10] |
| --- | --- | --- | --- | --- | --- | --- | --- | --- | --- | --- |
| RBMX (UniProt P38159) | -0.058 | 0.013 | -0.026 | -0.012 | -0.02 | 0.067 | -0.007 | 0.009 | -0.031 | -0.014 |
| REEP5 (UniProt Q00765) | -0.008 | -0.006 | -0.008 | 0.073 | 0.023 | 0.027 | -0.051 | 0.026 | 0.017 | -0.02 |
| RAB21 (UniProt Q9UL25) | -0.038 | -0.005 | 0.041 | 0.005 | -0.006 | 0.008 | 0.262 (active) | -0.06 | 0.029 | -0.021 |
| RAI14 isoform 2 (UniProt Q9P0K7) | 0.001 | 0.066 | 0.061 | -0.019 | 0.005 | 0 | 0.045 | -0.011 | 0.031 | 0.026 |
| RAF1 isoform 2 (UniProt P04049) | 0.739 (active) | -0.142 | 0.068 | -0.159 | -0.083 | -0.029 | -0.028 | -0.037 | -0.014 | -0.041 |
| SCO1 (UniProt O75880) | -0.027 | -0.012 | -0.008 | -0.009 | 0.025 | -0.027 | -0.01 | 0.016 | 0.006 | 0.016 |
| RPS4X (UniProt P62701) | 0.001 | -0.014 | -0.033 | 0.001 | -0.007 | -0.025 | 0.242 (active) | -0.059 | -0.016 | -0.009 |
| SCCPDH (UniProt Q8NBX0) | -0.013 | -0.054 | 0.118 | 0.128 | 0.055 | -0.107 | -0.12 | 0.233 | -0.092 | 0.094 |
| RFC2 (UniProt P35250) | -0.043 | 0.007 | 0.038 | -0.095 | -0.09 | 0.024 | -0.068 | 0.023 | -0.005 | 0.03 |
| RPLP0P6 (UniProt Q8NHW5) | -0.002 | 0.012 | -0.121 | 0.009 | -0.009 | -0.02 | -0.011 | 0.017 | -0.011 | -0.02 |
| SCAF1 (UniProt Q9H7N4) | 0.027 | 0.093 | 0.079 | 0.089 | -0.114 | 0.05 | -0.041 | 0.008 | 0.009 | -0.029 |
| SERINC3 (UniProt Q13530) | 0.05 | 0.074 | -0.02 | 0.039 | 0.066 | -0.05 | -0.443 (active) | 0.224 | 0.052 | 0.081 |
| RBM23 isoform 2 (UniProt Q86U06) | 0.2 | 0.02 | 0.234 | -0.153 | -0.011 | 0.058 | -0.01 | -0.143 | 0.064 | 0.131 |
| RAB6D (UniProt Q53S08) | 0.005 | -0.033 | 0.15 | 0.289 (active) | 0.033 | -0.049 | -0.065 | 0.018 | -0.053 | -0.025 |
| SAR1B (UniProt Q9Y6B6) | 0.034 | 0 | 0.165 | 0.04 | -0.042 | 0.017 | -0.017 | -0.09 | 0.041 | 0.047 |
| RNF168 (UniProt Q8IYW5) | 0.152 | 0.134 | 0.235 | 0.128 | -0.062 | 0.138 | 0.015 | 0.035 | -0.007 | -0.06 |
| QTRT2 isoform 4 (UniProt Q9H974) | 0.003 | 0.012 | 0.004 | -0.022 | 0.036 | -0.035 | -0.318 (active) | 0.227 (active) | 0.016 | 0.013 |
| RAB1B (UniProt Q9H0U4) | -0.003 | 0.012 | 0.073 | 0.019 | 0.006 | -0.016 | -0.444 (active) | 0.171 | 0.021 | 0.017 |
| RNF123 (UniProt Q5XPI4) | 0.034 | 0.003 | 0.019 | -0.009 | -0.048 | 0.035 | -0.045 | 0.004 | -0.006 | 0.03 |
| RCOR3 isoform 3 (UniProt Q9P2K3) | -0.03 | -0.01 | -0.003 | -0.001 | -0.012 | 0.029 | -0.017 | 0.003 | 0.03 | -0.015 |
| REXO4 (UniProt Q9GZR2) | -0.018 | 0.007 | 0.088 | 0.013 | -0.034 | 0 | 0.452 (active) | -0.184 | -0.002 | 0.013 |
| RNF40 (UniProt O75150) | 0.001 | 0.008 | 0.043 | -0.005 | -0.047 | 0.002 | 0.011 | -0.033 | 0.033 | -0.012 |
| SEC13 isoform 3 (UniProt P55735) | -0.001 | -0.004 | -0.031 | -0.013 | 0.007 | 0.003 | 0.507 (active) | -0.042 | -0.027 | -0.015 |
| RPL27 (UniProt P61353) | -0.022 | -0.002 | 0.011 | -0.001 | -0.008 | -0.001 | 0.572 (active) | -0.079 | 0.019 | -0.015 |
| RIOK1 (UniProt Q9BRS2) | 0.021 | 0.023 | 0.001 | 0.02 | -0.093 | 0.004 | 0.017 | 0.057 | 0.032 | 0.001 |
| RAB3IL1 (UniProt Q8TBN0) | -0.018 | 0.017 | 0.054 | 0.022 | -0.008 | 0.054 | 0.025 | -0.016 | 0.033 | -0.024 |
| RALA (UniProt P11233) | 0.033 | 0.004 | -0.001 | 0.029 | 0.014 | -0.023 | -0.289 (active) | 0.169 | -0.021 | -0.027 |
| RAB8B (UniProt Q92930) | -0.137 | 0 | -0.036 | 0.028 | -0.036 | 0.007 | 0.252 | -0.142 | 0.08 | -0.024 |
| RNF113A (UniProt O15541) | 0.021 | -0.012 | -0.042 | 0.04 | 0.009 | -0.056 | -0.021 | 0.017 | 0.031 | -0.056 |
| RHOA (UniProt P61586) | 0.003 | -0.005 | -0.07 | 0.069 | 0.009 | 0.042 | 0.45 (active) | -0.06 | 0.009 | 0 |
